High-throughput results deposited in PubChem by several laboratories.
The list is not random: actives were taken first. Their share in the collection is about 3.6%.
LGR2 inh: Drosophila LGR2 receptor signaling inhibition. HEK293 LGR2, CRE-luciferase, bursicon-stimulated, 4 h. inhibition, % at 9.99 µM. 0.35% of 380,000 active;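 active = drop in luminescence signal, shown as inhibition above about 50% in the replicate tests, limit read from the data, passing the limit was not always enough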;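 also: agonist challenge used bursicon conditioned medium at about half maximal strength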
LMP1 NFkB inh: reduces LMP1-driven NF-kappaB luciferase signal | AID 504558 | LMP1-induced NF-kappaB luciferase reporter cells, luminescence | 0.69% of 350,000 active | inhibition, % at 12.5 µM; in the data active = inhibition above about 41%;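 also: 0% = neutral control wells and 100% = reference inhibitor control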
HSF1 inhib: HSF1 inhibition | 0.77% of 300,000 active | activity change, negative = inhibition, % at 7.5 µM (by protocol) | NIH3T3-HGL HSE-luciferase, MG132-induced, luminescence 8 h; active compounds read low;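 active = more than half of replicate wells show activity change below -50%, luminescence cut by over half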;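 also: luciferase reports HSF-1 transcriptional activity via heat shock element; 0% = median of DMSO wells and -100% = zero luminescence signal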
TROY NFkB inh: blocks TROY-dependent signaling in reporter cells | Q293 LMP1-TROYcd NF-kB luciferase reporter, 4 h | 0.98% of 360,000 active | inhibition, % at 10 µM;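 active = compounds whose plate-normalised and pattern-corrected inhibition of the luciferase reporter signal at the single screening dose is 50% or more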
TWEAK-Fn14 inh: blocks TWEAK-Fn14 interaction in a reporter cell assay | TWEAK-stimulated Fn14 reporter cells, luciferase luminescence, 8 h | 2% of 360,000 active | inhibition, % at 10 µM; in the data active = inhibition above about 50%
HSF-1 act: increases HSF-1 driven luciferase reporter signal | NIH3T3-HGL HSF-1 luciferase reporter, MG132, 8 h; 100% = twice DMSO control signal | activation, % at 9 µM | 1.7% of 300,000 active | AID 504408;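 active = mean replicate activation of at least 50% with a set share of replicates each reaching 50%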;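 also: 0% = median of the neutral control wells and 100% = twice that signal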
Numbers without * were called inactive.

What do the screens show for `C[C@H]1[C@H](C)CC[C@]2(C(=O)O)CC[C@]3(C)C(=CC[C@@H]4[C@@]5(C)C[C@@H](O)[C@H](O)C(C)(C)[C@@H]5CC[C@]43C)[C@H]12`?
LMP1 NFkB inh: -6; HSF1 inhib: -8; TROY NFkB inh: 7; TWEAK-Fn14 inh: -83; HSF-1 act: -11

Results for O=C(Nc1ccc2oc(=O)ccc2c1)c1ccc2ccccc2c1 ?
LGR2 inh: -20; LMP1 NFkB inh: 2; HSF1 inhib: 17; TROY NFkB inh: -31; TWEAK-Fn14 inh: -4; HSF-1 act: 60*

What do the screens show for `C[C@H]1CN([C@@H](C)CO)S(=O)(=O)c2ccc(C3=CCCCC3)cc2O[C@H]1CN(C)S(=O)(=O)c1cn(C)cn1`?
LGR2 inh: -6

How did Cc1noc(C)c1NC(=O)Nc1ccc2c(c1)C(=O)N(C)[C@@H]1CC[C@@H](CC(=O)NCc3ccc(Cl)cc3)O[C@@H]1CO2 do in these assays?
LGR2 inh: -4

Results for COc1ccc(-c2cc(C(F)F)n3ncc(C(=O)Nc4ccc(C(=O)N5CCOCC5)cc4)c3n2)cc1 ?
LGR2 inh: 15; LMP1 NFkB inh: -13; HSF1 inhib: 3; TROY NFkB inh: -3; TWEAK-Fn14 inh: -41; HSF-1 act: -1

What do the screens show for `CN1C(=O)c2cc(NC(=O)c3cccc(C(F)(F)F)c3)ccc2OC[C@@H]2O[C@H](CC(=O)O)CC[C@@H]21`?
LGR2 inh: -5

Results for Cc1cc(C)cc(OC(=O)CS(=O)c2ccc(C(F)(F)F)cc2[N+](=O)[O-])c1 (configuration not stated) ?
LMP1 NFkB inh: -26; HSF1 inhib: 125; TROY NFkB inh: 5; TWEAK-Fn14 inh: -1; HSF-1 act: 171*

How did CC(=O)Nc1ccc(SCC(=O)c2c(N)n(Cc3ccccc3)c(=O)n(C)c2=O)cc1 do in these assays?
LGR2 inh: -3; LMP1 NFkB inh: 3; HSF1 inhib: -8; TROY NFkB inh: 4; TWEAK-Fn14 inh: 12; HSF-1 act: -7

How did CC1(C(=O)Nc2ccc3c(c2)OCCO3)CCN1C(=O)c1ccccc1CCc1ccccc1 (configuration not stated) do in these assays?
LGR2 inh: 11; TROY NFkB inh: 35; TWEAK-Fn14 inh: 69*

What do the screens show for `O=C(NC1CCCCC1)c1noc2c1CCCCC2`?
LGR2 inh: -57; LMP1 NFkB inh: -10; HSF1 inhib: -25; TROY NFkB inh: 42; TWEAK-Fn14 inh: 55*; HSF-1 act: -21

Results for CCS(=O)(=O)Nc1ccc2c(c1)C(=O)N(C)[C@H]1CC[C@@H](CC(=O)N3CCOCC3)O[C@@H]1CO2 ?
LGR2 inh: -21

How did Cc1ccc2[nH]c3c(c2c1)CC/C(=C/c1ccccc1)C3=O do in these assays?
LMP1 NFkB inh: 2; HSF1 inhib: 35; TROY NFkB inh: -46; TWEAK-Fn14 inh: 0; HSF-1 act: 62*

How did O=C(Nc1nc2c(s1)CCc1ccccc1-2)c1cccs1 do in these assays?
LMP1 NFkB inh: -29; HSF1 inhib: 48; TROY NFkB inh: -66; TWEAK-Fn14 inh: 19; HSF-1 act: 57*

How did Cc1ccc(CN=C2Nc3ccccc3CS2)cc1 do in these assays?
LMP1 NFkB inh: -18; HSF1 inhib: 34; TROY NFkB inh: -8; TWEAK-Fn14 inh: 33; HSF-1 act: 61*

How did COc1ccc2cc3c(N)nn(C(=O)c4ccccc4Cl)c3nc2c1 do in these assays?
LGR2 inh: 28; LMP1 NFkB inh: 80*; HSF1 inhib: -51*; TROY NFkB inh: 50; TWEAK-Fn14 inh: 82*; HSF-1 act: -63

How did Cc1nc2ccccc2n1CC(O)COCC1CC=CCC1 (configuration not stated) do in these assays?
LMP1 NFkB inh: 17; HSF1 inhib: 42; TROY NFkB inh: 18; TWEAK-Fn14 inh: 4; HSF-1 act: 87*

How did COC(=O)c1ccc(COc2ccccc2/C=C/C(=O)c2ccc(OCC(=O)O)cc2)cc1 do in these assays?
LGR2 inh: 19; LMP1 NFkB inh: 69*; HSF1 inhib: 7; TROY NFkB inh: -7; TWEAK-Fn14 inh: 6; HSF-1 act: -12

What do the screens show for `Cc1ccnc2nc(C(=O)Nc3nc4ccccc4s3)nn12`?
LGR2 inh: 18; LMP1 NFkB inh: 10; HSF1 inhib: 7; TROY NFkB inh: -46; TWEAK-Fn14 inh: 67*; HSF-1 act: 14
